From PubChem BioAssay
HCMV antiviral = qHTS Assay for inhibitors of the human cytomegalovirus (HCMV); HFF cells, HCMV-luciferase reporter, 72 h; active compounds read low; activity change, negative = inhibition, % at 57.5 µM; 4.5% of 410,000 active; AID 1259415, 2018; in the data active means activity change below about -60%; inconclusive means no clear call, values can overlap the other calls; inactive means above about -39%
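Compounds were evaluated in HFFs infected with an HCMV luciferase reporter virus (MOI 1 PFU/cell). Luciferase in lysates collected 72 h post infection served as the replication measure.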
Pf growth 96h = Primary qHTS for delayed death inhibitors of the malarial parasite plastid, 96 hour incubation; P. falciparum luciferase reporter growth, 96 h; Potency, µM (highest dose often 28.7 µM), for inactives: top-dose activity change, negative = inhibition, most hits filed as inhibitors; 6.9% of 320,000 active; further: potency means the concentration at half of the fitted maximal effect
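Luminescence readout: decreased luciferase signal marks inhibited growth of reporter-expressing P. falciparum in infected red cells (2% hematocrit, 0.05% parasitemia final), exposed to compound two generations (96 h, 37 C, 5% CO2).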
Pf growth 48h = Primary qHTS for delayed death inhibitors of the malarial parasite plastid, 48 hour incubation. 5.9% of 310,000 active. P. falciparum luciferase growth in erythrocytes, 48 h. Potency, µM (series often up to 28.7 µM), for the others: at the top dose activity change, negative = inhibition, actives largely listed as inhibitors; further: potency means the concentration at half of the fitted maximal effect
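First compound was added to culture medium, then infected red cells at 0.1% parasitemia and 2% hematocrit (final). After incubation at 37 C under 5% CO2, luciferase detection reagent was dispensed and light output recorded.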
HCV inhibitor = qHTS Assay for Inhibitors of Hepatitis C Virus (HCV). Huh7.5.1 HCVcc-Cre infection, luciferase reporter, 44 h. 3.4% of 340,000 active. AID 651820, 2012. Potency, µM (doses to about 41.8 µM), without a hit: top-dose activity change, negative = inhibition, hits mostly inhibitors; further: potency means the concentration at half of the fitted maximal effect
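Compounds are dispensed onto cells plated 4 h earlier at 1,000 per well, with HCVcc-Cre virus (about 0.5 moi) added next. Following 44 h of culture, luminescent signal is measured for 15 sec after 15 min with substrate at room temperature.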
An asterisk follows results filed as active; ! = not confirmed by another sample; [ ] = another dose, or the depositor's remark. An excerpt weighted towards active compounds, which were near 13% of everything screened. Unless noted, the call rests on the fitted dose curve; in most records, active means well fitted inhibition curve with a large enough effect; inconclusive means small, poorly fitted or top-dose-only effect, or another doubt; inactive means no such curve, though single readings can be large or run the other way. On the % scale 0 is the no-effect control and ±100 the full control effect.

Screening Cc1cc(C(=O)CSc2nnc(-c3cccs3)n2Cc2ccccc2)c(C)n1C returned HCMV antiviral -38.4, Pf growth 96h -2.5%, Pf growth 48h inconclusive and HCV inhibitor inconclusive.
For O=[N+]([O-])/C(Cl)=C1\NCCN1Cc1ccc(Cl)nc1 the results were HCMV antiviral -22.8, Pf growth 96h 40.2%, Pf growth 48h 32.2% and HCV inhibitor 1.3%.
Screening CCC(=O)N1c2ccccc2CC1C(=O)NCCN1CCN(c2cccc(C)c2C)CC1 (configuration not stated) returned HCMV antiviral -3.4.
CCCCNS(=O)(=O)c1ccc2nc(-c3cccnc3)cc(C(=O)NCCCN(CC)CC)c2c1 was read as Pf growth 96h inconclusive and Pf growth 48h 11.7µM*.
For C=CCN(CC=C)S(=O)(=O)c1ccc(C(=O)Nc2nnc(CSC)o2)cc1 the results were HCMV antiviral -32.1, Pf growth 96h inconclusive, Pf growth 48h 11.7µM* and HCV inhibitor inconclusive.
O=C(O)c1ccc(NCc2cccnc2)c([N+](=O)[O-])c1 was read as HCMV antiviral -1.8, Pf growth 96h 100.1%, Pf growth 48h -4.3% and HCV inhibitor -3.3%.
`CC(=O)c1cccc(Nc2nc(-c3sc(C)nc3C)cs2)c1` gave HCMV antiviral 3.1, Pf growth 96h 362.1%, Pf growth 48h -20.0% and HCV inhibitor 8.91µM*.
Screening CN1c2ccccc2Oc2c(c(=O)n(C)c(=O)n2C)C1c1cccc([N+](=O)[O-])c1 (configuration not stated) returned HCMV antiviral 1.0, Pf growth 96h inconclusive, Pf growth 48h -8.6% and HCV inhibitor 3.55µM*.
`Cc1cc(C(=O)CSc2nnnn2-c2ccc(O)cc2)c(C)n1Cc1ccc2c(c1)OCO2` gave HCMV antiviral -4.6, Pf growth 96h -13.6%, Pf growth 48h inconclusive and HCV inhibitor inconclusive.
Screening Cn1nnnc1NN=Cc1ccccc1 returned HCMV antiviral -31.5.
For Cc1cc(C)c2c(=O)cc(C(=O)Nc3ccc(S(=O)(=O)Nc4onc(C)c4C)cc3)oc2c1 the results were HCMV antiviral -29.3.
For COc1cccc(C(=O)O/N=C(\N)Cc2ccc(Cl)cc2)c1 the results were HCMV antiviral 57.8, Pf growth 96h 139.2%, Pf growth 48h 10.4µM* and HCV inhibitor 10.6%.
`CC(=O)c1cccc(NC(=O)c2nc3ccccc3n(C)c2=O)c1` gave HCMV antiviral 83.7.
Screening Cc1cccc(CSc2cn(CC(=O)N3CCCC3)c3ccccc23)c1 returned HCMV antiviral 0.0.
N#Cc1ccccc1NC(=O)Cn1cnc2onc(-c3cccc(F)c3)c2c1=O was read as HCMV antiviral 10.2.
COCCn1c(SC(C)C(=O)Nc2ncc(Cl)cc2Cl)nc2ccccc21 (configuration not stated) was read as HCMV antiviral -69.7*, Pf growth 48h inconclusive and HCV inhibitor inconclusive.
For C=CCC1(CC=C)CCCN1C(=O)c1cc(COc2ccccc2SC)on1 the results were HCMV antiviral -5.4, Pf growth 96h -12.1%, Pf growth 48h 14.7µM* and HCV inhibitor inconclusive.
Screening Cc1ccc(C(=O)N/N=C/C=C/c2ccccc2)cc1 returned HCMV antiviral -34.7, Pf growth 96h 1.65µM*, Pf growth 48h -29.8% and HCV inhibitor 22.0%.
For Cc1cc2oc(=O)cc(CN(C)Cc3ccccc3)c2cc1C(C)C the results were HCMV antiviral -32.4, Pf growth 96h inconclusive, Pf growth 48h 13.1µM* and HCV inhibitor 8.91µM*.
CN(CC(=O)N1CCN(Cc2ccccc2)CC1)S(=O)(=O)c1ccc(Br)cc1 was read as HCMV antiviral inconclusive, Pf growth 96h 31.3%, Pf growth 48h inconclusive and HCV inhibitor inconclusive.
Screening CC(NC(=O)c1cc([N+](=O)[O-])cc([N+](=O)[O-])c1)c1ccc(-n2ccnc2)cc1 (configuration not stated) returned HCMV antiviral 10.4, Pf growth 96h 0.928µM*, Pf growth 48h 1.47µM* and HCV inhibitor -6.5%.
`Cc1cc(N)c2ccccc2[n+]1CCCCCCCCCC[n+]1c(C)cc(N)c2ccccc21` gave Pf growth 96h -99.9%[12.8 µM] and Pf growth 48h 0.181µM*.
For CC1=C(C(=O)OC2CCCCC2)C(c2cccnc2)n2nnnc2N1 (configuration not stated) the results were HCMV antiviral inconclusive, Pf growth 96h 1.6%, Pf growth 48h 13.0% and HCV inhibitor inconclusive.
For Cc1ccc2oc(=O)c3cc(C(=O)NCc4ccco4)sc3c2c1 the results were HCMV antiviral -4.9, Pf growth 96h 9.28µM* and HCV inhibitor 5.0%.
`Cc1cc(C)cc(N2CCn3c2nc2c3c(=O)n(Cc3ccc(Cl)cc3)c(=O)n2C)c1` gave HCMV antiviral 14.4.
CCOc1cc(C(=O)NN=C2CCCC2)cc(OCC)c1OCC was read as HCMV antiviral -75.9*, Pf growth 96h inconclusive, Pf growth 48h 59.4% and HCV inhibitor -26.8%.
Screening CN1C(=O)/C(=C/c2ccc3c(c2)OCO3)N=C1c1ccccc1 returned HCMV antiviral -100.8*, Pf growth 96h 52.2%, Pf growth 48h 11.7% and HCV inhibitor -1.9%.
`Cc1cccc(C(=O)O/N=C(\N)Cc2cccc3ccccc23)c1` gave Pf growth 96h inconclusive, Pf growth 48h 3.29µM* and HCV inhibitor -3.6%.
Nc1ccc(C(=O)Nc2cccc3ncccc23)cc1 was read as HCMV antiviral 8.6, Pf growth 96h -4.5%, Pf growth 48h 2.2% and HCV inhibitor 2.1%.
Screening Nc1ccc(N2CCN(c3ccc(F)cc3)CC2)cc1 returned HCMV antiviral -60.3*, Pf growth 96h inconclusive, Pf growth 48h inconclusive and HCV inhibitor 0.8%.
`CN(Cc1ccccc1)Cc1cc(=O)oc2ccccc12` gave HCMV antiviral 19.0.
`COc1ccc(NC(C)=O)cc1NC(=O)c1cccc(S(=O)(=O)N2CCN(Cc3ccccc3)CC2)c1` gave HCMV antiviral -14.6, Pf growth 96h 3.7µM*, Pf growth 48h inconclusive and HCV inhibitor -23.7%.
`CCOC(=O)C1CCN(C(=O)c2nn(-c3ccc(C)cc3)c(=O)n(C)c2=O)CC1` gave HCMV antiviral 11.2.
For O=C(CCN1C(=O)c2ccccc2S1(=O)=O)Nc1ccccc1 the results were HCMV antiviral inconclusive, Pf growth 96h 34.9%, Pf growth 48h 11.2% and HCV inhibitor -4.1%.
